How the values were obtained:
[1] = target: T1, Tyrosine-protein kinase ITK/TSK (Homo sapiens) (UniProt Q08881); details: at 10 µM
T1 sequence (whole entry): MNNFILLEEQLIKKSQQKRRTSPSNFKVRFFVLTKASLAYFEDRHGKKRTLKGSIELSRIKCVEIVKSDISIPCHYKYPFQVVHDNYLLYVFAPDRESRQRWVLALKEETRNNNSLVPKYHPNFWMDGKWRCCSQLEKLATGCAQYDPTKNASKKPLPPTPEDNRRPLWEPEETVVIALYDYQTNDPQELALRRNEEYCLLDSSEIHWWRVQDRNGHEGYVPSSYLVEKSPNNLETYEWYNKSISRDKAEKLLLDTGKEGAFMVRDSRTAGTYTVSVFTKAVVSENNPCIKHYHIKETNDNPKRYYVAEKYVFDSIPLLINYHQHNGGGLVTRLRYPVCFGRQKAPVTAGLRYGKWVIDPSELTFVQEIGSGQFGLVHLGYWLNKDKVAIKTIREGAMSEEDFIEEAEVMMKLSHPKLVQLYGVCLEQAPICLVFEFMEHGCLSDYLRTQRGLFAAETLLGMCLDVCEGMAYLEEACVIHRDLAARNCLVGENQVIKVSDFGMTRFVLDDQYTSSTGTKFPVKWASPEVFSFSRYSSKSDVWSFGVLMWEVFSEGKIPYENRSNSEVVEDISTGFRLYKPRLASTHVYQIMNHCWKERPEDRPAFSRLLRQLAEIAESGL

[2] = target: Mitogen-activated protein kinase 9 (Homo sapiens) (UniProt P45984); details: at 1 µM
Sequence of Mitogen-activated protein kinase 9 (Homo sapiens) (P45984 whole entry, looked up): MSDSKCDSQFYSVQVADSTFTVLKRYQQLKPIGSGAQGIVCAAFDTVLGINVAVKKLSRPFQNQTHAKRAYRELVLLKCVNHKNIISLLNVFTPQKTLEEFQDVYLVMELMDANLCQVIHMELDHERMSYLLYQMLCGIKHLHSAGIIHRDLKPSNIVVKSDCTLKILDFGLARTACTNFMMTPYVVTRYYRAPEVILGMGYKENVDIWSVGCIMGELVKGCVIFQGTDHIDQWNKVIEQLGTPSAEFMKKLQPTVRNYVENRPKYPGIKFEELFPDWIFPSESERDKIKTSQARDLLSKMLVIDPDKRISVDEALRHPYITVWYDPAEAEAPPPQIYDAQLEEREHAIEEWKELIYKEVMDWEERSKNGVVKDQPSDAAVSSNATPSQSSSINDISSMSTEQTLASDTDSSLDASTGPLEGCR

[3] = target: Mitogen-activated protein kinase 9 (Homo sapiens) (UniProt P45984); details: at 10 µM
[4] = target: Mitogen-activated protein kinase 10 (Homo sapiens) (UniProt P53779); details: at 1 µM
Sequence of Mitogen-activated protein kinase 10 (Homo sapiens) (P53779 whole entry): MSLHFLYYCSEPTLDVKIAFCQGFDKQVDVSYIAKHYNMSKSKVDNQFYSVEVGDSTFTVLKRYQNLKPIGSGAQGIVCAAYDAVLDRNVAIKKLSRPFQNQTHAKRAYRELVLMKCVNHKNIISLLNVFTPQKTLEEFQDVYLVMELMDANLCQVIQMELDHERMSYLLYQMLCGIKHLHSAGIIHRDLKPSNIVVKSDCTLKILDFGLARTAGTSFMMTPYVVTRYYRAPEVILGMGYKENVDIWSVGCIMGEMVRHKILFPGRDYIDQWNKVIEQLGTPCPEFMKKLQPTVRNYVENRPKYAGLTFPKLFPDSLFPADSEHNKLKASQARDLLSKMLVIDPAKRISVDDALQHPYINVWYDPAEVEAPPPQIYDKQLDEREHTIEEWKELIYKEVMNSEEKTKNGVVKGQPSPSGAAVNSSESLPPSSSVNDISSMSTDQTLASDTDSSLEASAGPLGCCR

[5] = target: Mitogen-activated protein kinase 10 (Homo sapiens) (UniProt P53779); details: at 10 µM
[6] = target: Vascular endothelial growth factor receptor 2 (Homo sapiens) (UniProt P35968); details: at 1 µM
Sequence of Vascular endothelial growth factor receptor 2 (Homo sapiens) (P35968 whole entry, the tested form may be a part): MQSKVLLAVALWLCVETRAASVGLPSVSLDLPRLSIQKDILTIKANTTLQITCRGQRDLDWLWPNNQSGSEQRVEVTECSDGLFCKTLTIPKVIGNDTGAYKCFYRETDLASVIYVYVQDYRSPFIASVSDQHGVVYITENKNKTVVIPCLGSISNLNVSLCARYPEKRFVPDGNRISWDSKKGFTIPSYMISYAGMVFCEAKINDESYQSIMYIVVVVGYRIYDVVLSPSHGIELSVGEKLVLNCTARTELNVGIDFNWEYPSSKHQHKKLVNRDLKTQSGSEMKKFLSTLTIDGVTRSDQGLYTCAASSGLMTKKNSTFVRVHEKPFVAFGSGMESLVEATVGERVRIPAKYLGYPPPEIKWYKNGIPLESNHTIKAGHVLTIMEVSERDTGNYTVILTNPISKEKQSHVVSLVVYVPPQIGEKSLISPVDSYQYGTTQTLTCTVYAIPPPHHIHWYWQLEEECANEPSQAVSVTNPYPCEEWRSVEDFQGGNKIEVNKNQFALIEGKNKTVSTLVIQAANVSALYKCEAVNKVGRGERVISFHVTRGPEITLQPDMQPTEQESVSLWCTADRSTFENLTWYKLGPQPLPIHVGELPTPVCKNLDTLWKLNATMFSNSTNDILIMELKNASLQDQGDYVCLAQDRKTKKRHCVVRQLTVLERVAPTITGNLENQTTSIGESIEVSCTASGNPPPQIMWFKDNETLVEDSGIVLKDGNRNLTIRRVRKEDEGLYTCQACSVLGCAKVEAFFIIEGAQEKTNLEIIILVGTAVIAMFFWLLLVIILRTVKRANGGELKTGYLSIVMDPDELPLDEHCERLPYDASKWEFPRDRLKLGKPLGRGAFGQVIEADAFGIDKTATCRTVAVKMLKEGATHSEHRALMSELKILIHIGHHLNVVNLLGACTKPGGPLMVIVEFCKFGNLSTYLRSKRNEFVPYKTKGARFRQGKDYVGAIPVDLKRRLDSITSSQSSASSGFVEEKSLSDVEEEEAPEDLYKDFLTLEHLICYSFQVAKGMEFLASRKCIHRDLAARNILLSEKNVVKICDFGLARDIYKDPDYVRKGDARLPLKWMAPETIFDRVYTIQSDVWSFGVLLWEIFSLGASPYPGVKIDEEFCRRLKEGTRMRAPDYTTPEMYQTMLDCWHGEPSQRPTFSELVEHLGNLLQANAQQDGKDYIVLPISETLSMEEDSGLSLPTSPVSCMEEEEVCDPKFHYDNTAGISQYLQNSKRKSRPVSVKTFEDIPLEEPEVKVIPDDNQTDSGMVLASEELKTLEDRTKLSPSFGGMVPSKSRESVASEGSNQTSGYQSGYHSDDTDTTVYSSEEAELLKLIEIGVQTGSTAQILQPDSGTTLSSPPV

[7] = target: Vascular endothelial growth factor receptor 2 (Homo sapiens) (UniProt P35968); details: at 10 µM
[8] = target: LIM domain kinase 1 (Homo sapiens) (UniProt P53667); details: at 10 µM
[9] = target: T2, Serine/threonine-protein kinase STK11 (Homo sapiens) (UniProt Q15831); details: at 1 µM
T2 sequence (whole entry): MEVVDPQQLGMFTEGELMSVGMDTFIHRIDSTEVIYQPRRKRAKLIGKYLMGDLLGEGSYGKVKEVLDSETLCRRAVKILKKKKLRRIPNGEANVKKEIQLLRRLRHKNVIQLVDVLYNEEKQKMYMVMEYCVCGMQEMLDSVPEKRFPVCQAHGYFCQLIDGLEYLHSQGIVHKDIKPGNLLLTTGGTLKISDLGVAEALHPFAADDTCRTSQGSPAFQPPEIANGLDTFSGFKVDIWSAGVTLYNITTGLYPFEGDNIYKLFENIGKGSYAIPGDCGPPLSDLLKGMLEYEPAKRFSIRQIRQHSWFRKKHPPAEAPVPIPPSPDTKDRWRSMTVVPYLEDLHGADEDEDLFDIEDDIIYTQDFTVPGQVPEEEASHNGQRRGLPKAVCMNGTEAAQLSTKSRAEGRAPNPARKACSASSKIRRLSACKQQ

[10] = target: T2, Serine/threonine-protein kinase STK11 (Homo sapiens); details: at 10 µM
[11] = target: Serine/threonine-protein kinase 10 (Homo sapiens) (UniProt O94804); details: at 1 µM
Sequence of Serine/threonine-protein kinase 10 (Homo sapiens) (O94804 whole entry, looked up): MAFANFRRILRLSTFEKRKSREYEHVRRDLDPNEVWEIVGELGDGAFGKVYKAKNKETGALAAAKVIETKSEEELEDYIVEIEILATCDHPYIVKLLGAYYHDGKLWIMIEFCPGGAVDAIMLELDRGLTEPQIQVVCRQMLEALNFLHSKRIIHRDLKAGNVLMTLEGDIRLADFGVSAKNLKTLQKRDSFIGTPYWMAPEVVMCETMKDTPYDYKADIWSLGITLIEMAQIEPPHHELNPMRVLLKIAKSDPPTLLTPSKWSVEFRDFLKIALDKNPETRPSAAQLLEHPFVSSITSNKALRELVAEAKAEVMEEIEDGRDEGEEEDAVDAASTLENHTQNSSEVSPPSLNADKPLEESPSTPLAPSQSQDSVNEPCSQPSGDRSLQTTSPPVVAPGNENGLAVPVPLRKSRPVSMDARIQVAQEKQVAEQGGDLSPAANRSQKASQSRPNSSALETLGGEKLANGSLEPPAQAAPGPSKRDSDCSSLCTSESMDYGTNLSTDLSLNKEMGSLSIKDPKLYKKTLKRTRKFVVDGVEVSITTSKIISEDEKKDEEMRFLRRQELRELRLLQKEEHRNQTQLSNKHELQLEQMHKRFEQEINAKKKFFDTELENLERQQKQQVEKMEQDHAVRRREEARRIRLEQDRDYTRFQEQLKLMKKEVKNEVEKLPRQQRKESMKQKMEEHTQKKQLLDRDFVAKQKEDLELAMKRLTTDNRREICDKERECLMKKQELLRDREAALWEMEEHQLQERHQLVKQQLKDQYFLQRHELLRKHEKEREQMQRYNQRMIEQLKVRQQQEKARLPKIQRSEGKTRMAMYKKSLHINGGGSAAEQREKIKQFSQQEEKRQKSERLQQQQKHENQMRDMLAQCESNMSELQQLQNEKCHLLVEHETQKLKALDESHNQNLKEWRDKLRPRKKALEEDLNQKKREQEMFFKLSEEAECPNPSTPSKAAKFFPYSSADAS

[12] = target: Serine/threonine-protein kinase 10 (Homo sapiens) (UniProt O94804); details: at 10 µM
[13] = target: Tyrosine-protein kinase JAK2 (Homo sapiens) (UniProt O60674); details: at 1 µM
Sequence of Tyrosine-protein kinase JAK2 (Homo sapiens) (O60674 whole entry, the tested form may be a part): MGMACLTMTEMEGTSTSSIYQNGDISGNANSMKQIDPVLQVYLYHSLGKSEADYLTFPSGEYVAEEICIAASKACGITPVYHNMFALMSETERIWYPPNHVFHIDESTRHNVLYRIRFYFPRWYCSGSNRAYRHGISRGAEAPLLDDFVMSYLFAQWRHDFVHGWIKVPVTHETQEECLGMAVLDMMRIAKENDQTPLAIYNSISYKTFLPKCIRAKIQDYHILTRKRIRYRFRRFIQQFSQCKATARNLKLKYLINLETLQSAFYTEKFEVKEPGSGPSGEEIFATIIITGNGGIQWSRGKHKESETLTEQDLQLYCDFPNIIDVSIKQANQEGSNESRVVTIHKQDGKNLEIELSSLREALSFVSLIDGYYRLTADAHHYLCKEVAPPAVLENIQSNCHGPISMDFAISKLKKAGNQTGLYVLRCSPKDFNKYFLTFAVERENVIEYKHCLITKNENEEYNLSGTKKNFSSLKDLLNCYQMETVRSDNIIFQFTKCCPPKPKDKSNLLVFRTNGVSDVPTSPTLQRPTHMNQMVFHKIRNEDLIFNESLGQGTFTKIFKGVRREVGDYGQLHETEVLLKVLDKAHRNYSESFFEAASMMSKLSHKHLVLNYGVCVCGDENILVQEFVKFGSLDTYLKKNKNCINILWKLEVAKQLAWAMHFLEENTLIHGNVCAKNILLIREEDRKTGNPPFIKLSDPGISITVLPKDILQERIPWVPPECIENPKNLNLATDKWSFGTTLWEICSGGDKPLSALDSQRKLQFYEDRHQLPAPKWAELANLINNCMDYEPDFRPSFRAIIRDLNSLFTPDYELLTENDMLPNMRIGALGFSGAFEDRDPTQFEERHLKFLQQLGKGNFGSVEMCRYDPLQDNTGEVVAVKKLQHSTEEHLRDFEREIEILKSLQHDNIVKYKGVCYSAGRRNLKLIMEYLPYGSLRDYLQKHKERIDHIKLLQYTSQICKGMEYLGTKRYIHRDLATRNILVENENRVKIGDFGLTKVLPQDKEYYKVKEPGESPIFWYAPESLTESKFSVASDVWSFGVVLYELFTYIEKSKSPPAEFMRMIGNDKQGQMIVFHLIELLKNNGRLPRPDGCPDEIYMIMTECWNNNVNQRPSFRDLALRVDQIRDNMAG

[14] = target: Tyrosine-protein kinase JAK2 (Homo sapiens) (UniProt O60674); details: at 10 µM
[15] = target: LIM domain kinase 1 (Homo sapiens) (UniProt P53667); details: at 1 µM
[16] = target: T3, Tyrosine-protein kinase JAK3 (Homo sapiens) (UniProt P52333); details: at 1 µM
T3 sequence (whole entry): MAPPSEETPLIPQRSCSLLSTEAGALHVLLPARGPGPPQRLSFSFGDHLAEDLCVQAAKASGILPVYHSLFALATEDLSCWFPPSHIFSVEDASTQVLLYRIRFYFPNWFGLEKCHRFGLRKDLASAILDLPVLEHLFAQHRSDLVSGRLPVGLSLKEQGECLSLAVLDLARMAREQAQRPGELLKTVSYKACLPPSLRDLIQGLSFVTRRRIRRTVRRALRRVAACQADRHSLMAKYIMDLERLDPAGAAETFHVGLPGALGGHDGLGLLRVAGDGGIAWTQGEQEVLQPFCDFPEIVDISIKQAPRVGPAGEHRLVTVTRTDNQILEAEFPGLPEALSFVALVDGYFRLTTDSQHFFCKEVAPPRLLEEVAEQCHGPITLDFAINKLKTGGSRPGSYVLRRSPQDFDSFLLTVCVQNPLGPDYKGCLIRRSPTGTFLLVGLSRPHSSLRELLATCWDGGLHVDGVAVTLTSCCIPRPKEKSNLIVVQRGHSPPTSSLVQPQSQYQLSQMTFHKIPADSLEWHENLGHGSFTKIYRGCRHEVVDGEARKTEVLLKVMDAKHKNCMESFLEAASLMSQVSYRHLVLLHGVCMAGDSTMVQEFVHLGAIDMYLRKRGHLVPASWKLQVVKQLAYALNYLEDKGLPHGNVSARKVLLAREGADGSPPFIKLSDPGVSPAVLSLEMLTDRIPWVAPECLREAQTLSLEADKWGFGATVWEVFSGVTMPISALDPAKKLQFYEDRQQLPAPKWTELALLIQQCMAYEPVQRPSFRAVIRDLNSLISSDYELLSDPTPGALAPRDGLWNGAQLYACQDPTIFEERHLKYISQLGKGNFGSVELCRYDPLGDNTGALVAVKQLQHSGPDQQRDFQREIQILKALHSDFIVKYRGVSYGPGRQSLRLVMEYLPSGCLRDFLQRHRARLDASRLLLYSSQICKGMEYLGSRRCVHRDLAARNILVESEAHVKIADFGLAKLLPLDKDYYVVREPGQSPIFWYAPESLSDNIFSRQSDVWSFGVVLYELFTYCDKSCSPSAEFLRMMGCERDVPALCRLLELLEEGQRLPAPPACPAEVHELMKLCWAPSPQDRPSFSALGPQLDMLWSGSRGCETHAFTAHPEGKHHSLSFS

[17] = target: T3, Tyrosine-protein kinase JAK3 (Homo sapiens); details: at 10 µM
[18] = target: Mitogen-activated protein kinase 8 (Homo sapiens) (UniProt P45983); details: at 1 µM
Sequence of Mitogen-activated protein kinase 8 (Homo sapiens) (P45983 whole entry): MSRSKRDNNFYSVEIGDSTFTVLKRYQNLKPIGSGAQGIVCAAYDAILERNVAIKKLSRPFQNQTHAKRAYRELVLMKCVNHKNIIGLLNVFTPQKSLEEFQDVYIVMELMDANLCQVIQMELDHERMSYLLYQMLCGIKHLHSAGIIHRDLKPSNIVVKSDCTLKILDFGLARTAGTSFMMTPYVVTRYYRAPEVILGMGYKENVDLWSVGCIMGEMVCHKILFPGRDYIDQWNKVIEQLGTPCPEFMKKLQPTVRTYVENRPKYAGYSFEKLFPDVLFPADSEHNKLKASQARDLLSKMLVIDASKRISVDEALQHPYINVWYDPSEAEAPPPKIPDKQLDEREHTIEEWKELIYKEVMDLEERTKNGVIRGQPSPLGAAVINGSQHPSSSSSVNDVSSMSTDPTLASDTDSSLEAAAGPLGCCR

[19] = target: Mitogen-activated protein kinase 8 (Homo sapiens) (UniProt P45983); details: at 10 µM
[20] = target: Tyrosine-protein kinase Lck (Homo sapiens) (UniProt P06239); details: at 1 µM

SMILES | residual activity [1] [%] | residual activity [2] [%] | residual activity [3] [%] | residual activity [4] [%] | residual activity [5] [%] | residual activity [6] [%] | residual activity [7] [%] | residual activity [8] [%] | residual activity [9] [%] | residual activity [10] [%] | residual activity [11] [%] | residual activity [12] [%] | residual activity [13] [%] | residual activity [14] [%] | residual activity [15] [%] | residual activity [16] [%] | residual activity [17] [%] | residual activity [18] [%] | residual activity [19] [%] | residual activity [20] [%]
O=C1NC(=O)C(c2cn(CCCO)c3ncccc23)=C1c1cnccn1 | 91 | 96 | 80 | 89 | 86 | 64 | 63 | 80 | 85 | 75 | 94 | 80 | – | – | – | – | – | – | – | –
Nc1ncnc2c1cnn2-c1ccccc1 | 97 | – | 95 | 78 | 70 | 102 | 83 | 67 | 96 | 98 | 98 | 85 | 126 | 93 | 99 | – | – | – | – | –
CN(C)S(=O)(=O)c1ccc2c(c1)/C(=C/c1cc3c([nH]1)CCCC3)C(=O)N2 | 22 | – | – | 89 | 81 | 51 | 40 | 77 | 99 | 96 | 63 | 78 | 67 | 25 | 90 | 66 | 48 | 99 | 94 | –
O=C(CCCc1ccc(-c2ccccc2F)cc1)Nc1ccc(O)cc1 | 98 | 93 | 99 | 109 | 94 | 110 | 108 | 85 | 100 | 97 | 112 | 94 | 108 | 111 | 96 | 104 | 104 | 99 | 98 | 99
Nc1ncnc2c1c(-c1ccc(Oc3ccccc3)cc1)cn2C1CCCC1 | 4 | 104 | 92 | 77 | 81 | 24 | 3 | 13 | 105 | 91 | 73 | 38 | 96 | 124 | 72 | 91 | 65 | 100 | 64 | 1
O=S(=O)(NCCNC/C=C/c1ccc(Br)cc1)c1cccc2cnccc12 | 100 | – | – | – | – | – | 62 | 29 | – | – | 71 | 53 | – | – | 79 | – | – | – | – | –
